Measurements taken from PubChem BioAssay (Tox21).
Where “and” joins values, the source holds several entries; their conditions need not be identical. Equal entries are not always repeated. Inconclusive results are not listed. The source holds several records for some structures; these can differ, active in one and inactive in another. Calls of active or inactive are those of the source. Calls follow the shape of the full dose curve.
% is scaled to controls: 0 for no effect and ±100 for the full control effect; potency is read from the fitted curve at half-maximal effect.

Experiment: qHTS assay for small molecule agonists of the p53 signaling pathway - cell viability (AID 651633); also: nearly all actives have a fitted effect of over 30% in size;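 as to activity change, negative = cytotoxicity: p53RE-bla HCT reporter cells with a stable beta-lactamase p53 reporter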
Settings: p53RE-bla HCT-116 viability, ATP luminescence, 16 h; series mostly up to 83.3 µM; activity change, negative = cytotoxicity: at the top concentration
How it was run: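 p53RE-bla cells, seeded at 4,000 per well and rested 5 h at 37 C/5% CO2, received compounds in DMSO for 16 h at 37 C. CellTiter-Glo was then added, and luminescence was read after 30 min at room temperature to gauge cytotoxicity.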
With `C/C=C/C=C/CCCCCCCO` the “activity change, negative = cytotoxicity” value was -9.28% (inactive). For `Cc1cc(OI)c(C(C)C)cc1-c1cc(C(C)C)c(OI)cc1C`, the “activity change, negative = cytotoxicity” value was 13.3% (inactive). In the case of `CCCCN(CCCC)CCCOC(=O)c1ccc(N)cc1`, the “activity change, negative = cytotoxicity” value is reported as 4.38% [at 39.1 µM] (inactive). With `CC(C)(C)C(=O)O` the “activity change, negative = cytotoxicity” value was 11.7% [at 95.3 µM] (inactive). For `CCCCC/C(=C\c1ccccc1)CO`, the “activity change, negative = cytotoxicity” value was -3.9% [at 95.3 µM] (inactive). For `C[N+]1(C)CCC(=C(c2ccccc2)c2ccccc2)CC1`, the “activity change, negative = cytotoxicity” value was -12.3% [at 39.1 µM] (inactive). With `CO[C@H]1C=CO[C@@]2(C)Oc3c(C)c(O)c4c(O)c(c5c(c4c3C2=O)=NC2(CCN(CC(C)C)CC2)N=5)NC(=O)/C(C)=C\C=C/[C@H](C)[C@H](O)[C@@H](C)[C@@H](O)[C@@H](C)[C@H](OC(C)=O)[C@@H]1C` the “activity change, negative = cytotoxicity” value was 6.5% (inactive). In the case of `CCC(C)=O`, the “activity change, negative = cytotoxicity” value is reported as 8.58% (inactive). In the case of `C[N+](C)(C)CCOC(N)=O`, the “activity change, negative = cytotoxicity” value is reported as -12.1% (inactive). In the case of `CN1CCN(CCCN2c3ccccc3Sc3ccc(S(=O)(=O)N(C)C)cc32)CC1`, the “activity change, negative = cytotoxicity” value is reported as 14.2% [at 39.1 µM] (inactive). With `CCCCCC=CCC=CCCCCCCCC(=O)OCC` the “activity change, negative = cytotoxicity” value was -15% (inactive). In the case of `Cc1cc(O)c(C(C)C)cc1Cl`, the Potency is reported as “inactive and 54.5 µM (active)”. In the case of `CCOC(=O)[C@@H](C)Oc1ccc(Oc2nc3ccc(Cl)cc3o2)cc1`, the “activity change, negative = cytotoxicity” value is reported as -10.4% (inactive). With `CC(=O)[C@H]1CC[C@H]2[C@@H]3C[C@H](C)C4=CC(=O)CC[C@]4(C)[C@H]3[C@@H](O)C[C@]12C` the “activity change, negative = cytotoxicity” value was -17.5% [at 39.1 µM] (inactive). In the case of `CNCCCC1c2ccccc2C=Cc2ccccc21`, the “activity change, negative = cytotoxicity” value is reported as 20.1% [at 39.1 µM] (inactive). With `CC(=O)CC(c1ccc([N+](=O)[O-])cc1)c1c(O)c2ccccc2oc1=O` (centres undefined) the “activity change, negative = cytotoxicity” value was 16.5% [at 39.1 µM] (inactive). With `CC(C)(CCl)c1ccccc1` the “activity change, negative = cytotoxicity” value was -23.7% (inactive). In the case of `CCC(C(=O)OCCN(CC)CC)c1ccccc1` (centres undefined), the “activity change, negative = cytotoxicity” value is reported as 9.87% (inactive). With `CCOC(=O)c1ccccc1C` the “activity change, negative = cytotoxicity” value was 17.3% (inactive). With `CC1CC(=O)NN=C1c1ccc(NCC(C)(C)NCC(O)COc2cc(Cl)ccc2C#N)cc1` (centres undefined) the “activity change, negative = cytotoxicity” value was 11.1% (inactive). In the case of `CC[C@@H]([C@H](C)O)n1ncn(-c2ccc(N3CCN(c4ccc(OC[C@@H]5CO[C@@](Cn6cncn6)(c6ccc(F)cc6F)C5)cc4)CC3)cc2)c1=O`, the Potency is reported as 29.8 µM (active). With `CCn1nc(C)c2c1C(=O)NCC(c1ccc(O)cc1)=N2` the “activity change, negative = cytotoxicity” value was 15.6% (inactive). With `CCn1cc(C(=O)O)c(=O)c2cc(F)c(N3CCNCC3)nc21` the “activity change, negative = cytotoxicity” value was 5.96% [at 39.1 µM] (inactive). For `CNC(=S)NC`, the “activity change, negative = cytotoxicity” value was -5.68% (inactive). In the case of `CCCCOC(=O)CCS`, the “activity change, negative = cytotoxicity” value is reported as -5.66% (inactive). With `Fc1c(F)c(F)c(Br)c(F)c1F` the “activity change, negative = cytotoxicity” value was -9.33% (inactive). With `N#C/C(=C1\SCC(c2ccccc2Cl)S1)n1ccnc1` (centres undefined) the “activity change, negative = cytotoxicity” value was 3.16% (inactive). In the case of `CCC(C)(C)C1CCC(O)CC1` (centres undefined), the “activity change, negative = cytotoxicity” value is reported as -15.9% (inactive). With `O=S(=O)(c1ccccc1)c1ccc(Cl)cc1` the “activity change, negative = cytotoxicity” value was 4% (inactive). With `CC(C)OCC1CO1` (centres undefined) the “activity change, negative = cytotoxicity” value was 13.9% (inactive). In the case of `c1cnc2c(n1)CCCC2`, the “activity change, negative = cytotoxicity” value is reported as 5.21% (inactive). In the case of `COC(=O)Nc1nc2ccc(C(=O)c3cccs3)cc2[nH]1`, the “activity change, negative = cytotoxicity” value is reported as 14.4% (inactive). In the case of `CCCCCCCCCCCC[N+](C)(C)CC(=O)[O-]`, the “activity change, negative = cytotoxicity” value is reported as -14.1% (inactive). For `O=C(Nc1ccc([N+](=O)[O-])cc1)Nc1ccc([N+](=O)[O-])cc1`, the “activity change, negative = cytotoxicity” value was -12.7% (inactive).

Experiment: qHTS assay for small molecules that induce genotoxicity in human embryonic kidney cells expressing luciferase-tagged ATAD5 - cell viability (AID 651634); also: nearly all actives have a fitted effect of over 25% in size
Settings: HEK293T ATAD5-luc cells viability, CellTiter-Fluor, 15.5 h; series mostly up to 83.3 µM; activity, negative = cytotoxicity: at the top concentration
How it was run: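 After 15.5 hr incubation with compound at 37C, 5% CO2, HEK293T ATAD5-luciferase cells received CellTiter-Fluor reagent; fluorescence intensity was quantified following 30 min at 37C.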
With `C/C=C/C=C/CCCCCCCO` the “activity, negative = cytotoxicity” value was -9.05% (inactive). For `Cc1cc(OI)c(C(C)C)cc1-c1cc(C(C)C)c(OI)cc1C`, the “activity, negative = cytotoxicity” value was -10.7% (inactive). For `CCCCN(CCCC)CCCOC(=O)c1ccc(N)cc1`, the “activity, negative = cytotoxicity” value was 10.6% [at 39.1 µM] (inactive). In the case of `CCCCC1C(=O)N(c2ccccc2)N(c2ccc(O)cc2)C1=O` (centres undefined), the “activity, negative = cytotoxicity” value is reported as -8.37% [at 39.1 µM] (inactive). With `CC(C)(C)CC(C)(C)c1ccc(OCCO)cc1` the Potency was 54.2 µM (active). With `CC(C)(C)C(=O)O` the “activity, negative = cytotoxicity” value was 5.18% [at 95.3 µM] (inactive). With `CCCCC/C(=C\c1ccccc1)CO` the “activity, negative = cytotoxicity” value was 8.24% [at 95.3 µM] (inactive). For `CO[C@H]1C=CO[C@@]2(C)Oc3c(C)c(O)c4c(O)c(c5c(c4c3C2=O)=NC2(CCN(CC(C)C)CC2)N=5)NC(=O)/C(C)=C\C=C/[C@H](C)[C@H](O)[C@@H](C)[C@@H](O)[C@@H](C)[C@H](OC(C)=O)[C@@H]1C`, the Potency was 53.3 µM (active). With `CCC(C)=O` the “activity, negative = cytotoxicity” value was 10.8% (inactive). With `C[N+](C)(C)CCOC(N)=O` the “activity, negative = cytotoxicity” value was 11.4% (inactive). With `CN1CCN(CCCN2c3ccccc3Sc3ccc(S(=O)(=O)N(C)C)cc32)CC1` the “activity, negative = cytotoxicity” value was 11.5% [at 39.1 µM] (inactive). In the case of `CCCCCC=CCC=CCCCCCCCC(=O)OCC`, the “activity, negative = cytotoxicity” value is reported as 5.58% (inactive). For `Cc1cc(O)c(C(C)C)cc1Cl`, the Potency was “inactive”. For `CCC(Cc1ccccc1)(C(=O)c1ccc(N2CCOCC2)cc1)N(C)C` (centres undefined), the “activity, negative = cytotoxicity” value was 6.52% (inactive). In the case of `CCOC(=O)[C@@H](C)Oc1ccc(Oc2nc3ccc(Cl)cc3o2)cc1`, the “activity, negative = cytotoxicity” value is reported as 15.6% (inactive). For `CC(=O)[C@H]1CC[C@H]2[C@@H]3C[C@H](C)C4=CC(=O)CC[C@]4(C)[C@H]3[C@@H](O)C[C@]12C`, the “activity, negative = cytotoxicity” value was -6.54% [at 39.1 µM] (inactive). In the case of `CNCCCC1c2ccccc2C=Cc2ccccc21`, the “activity, negative = cytotoxicity” value is reported as 14.7% [at 39.1 µM] (inactive). With `CCc1c2c(nc3ccc(OC(=O)N4CCC(N5CCCCC5)CC4)cc13)-c1cc3c(c(=O)n1C2)COC(=O)[C@]3(O)CC` the “activity, negative = cytotoxicity” value was 71.5% (inactive). For `CC(=O)CC(c1ccc([N+](=O)[O-])cc1)c1c(O)c2ccccc2oc1=O` (centres undefined), the “activity, negative = cytotoxicity” value was -6.84% [at 39.1 µM] (inactive). With `CC(C)(CCl)c1ccccc1` the “activity, negative = cytotoxicity” value was 6.26% (inactive). In the case of `CCC(C(=O)OCCN(CC)CC)c1ccccc1` (centres undefined), the “activity, negative = cytotoxicity” value is reported as 33% (inactive). With `CCOC(=O)c1ccccc1C` the “activity, negative = cytotoxicity” value was -17.6% (inactive). With `CC1CC(=O)NN=C1c1ccc(NCC(C)(C)NCC(O)COc2cc(Cl)ccc2C#N)cc1` (centres undefined) the “activity, negative = cytotoxicity” value was -17.1% (inactive). In the case of `CCn1nc(C)c2c1C(=O)NCC(c1ccc(O)cc1)=N2`, the “activity, negative = cytotoxicity” value is reported as -3.55% (inactive). With `CCn1cc(C(=O)O)c(=O)c2cc(F)c(N3CCNCC3)nc21` the “activity, negative = cytotoxicity” value was -9.41% [at 39.1 µM] (inactive). With `CNC(=S)NC` the “activity, negative = cytotoxicity” value was 20.8% (inactive). For `CCCCOC(=O)CCS`, the “activity, negative = cytotoxicity” value was -3.3% (inactive). For `Fc1c(F)c(F)c(Br)c(F)c1F`, the “activity, negative = cytotoxicity” value was 15.6% (inactive). With `N#C/C(=C1\SCC(c2ccccc2Cl)S1)n1ccnc1` (centres undefined) the “activity, negative = cytotoxicity” value was 15% (inactive). For `CCC(C)(C)C1CCC(O)CC1` (centres undefined), the “activity, negative = cytotoxicity” value was 7.01% (inactive). For `O=S(=O)(c1ccccc1)c1ccc(Cl)cc1`, the “activity, negative = cytotoxicity” value was 28.5% (inactive). With `CC(C)OCC1CO1` (centres undefined) the “activity, negative = cytotoxicity” value was 7.06% (inactive). In the case of `COC(=O)Nc1nc2ccc(C(=O)c3cccs3)cc2[nH]1`, the Potency is reported as 0.133 µM (active). With `CCCCCCCCCCCC[N+](C)(C)CC(=O)[O-]` the “activity, negative = cytotoxicity” value was -10.9% (inactive). In the case of `O=C(Nc1ccc([N+](=O)[O-])cc1)Nc1ccc([N+](=O)[O-])cc1`, the “activity, negative = cytotoxicity” value is reported as 18.8% (inactive).
